# Among all 5,500 compounds or so, about 2,000 (36%) were called active. Another 18% or so got no clear call; they are omitted. The list shows a part of the results. A number with no mark means an inactive call. No stated cut-off is given here; in the data, active means normalized growth mostly below about 0.91 (no sharp cut-off); inconclusive means no clear call, values can overlap the other calls; inactive means mostly above about 0.92.
# Assay: chemical genetic growth profiling, strain panel (AID 1159580);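 further: tested at 20 µM; growth read once vehicle control cultures reached saturation at 30 °C; 1 = growth at the plate median or of vehicle wells; lower values mean less growth of the strain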
# Conditions: growth OD
# [1] = S. cerevisiae deletion strains, locus YAL013W, strain DEP1, hits give low values
# [2] = S. cerevisiae deletion strains, locus YDR150W, strain NUM1, hits give low values
# [3] = S. cerevisiae deletion strains, locus YGR078C, strain PAC10, hits give low values
# [4] = S. cerevisiae deletion strains, locus YGR229C, strain SMI1, hits give low values
# [5] = S. cerevisiae deletion strains, locus YMR307W, strain GAS1, hits give low values
# [6] = S. cerevisiae deletion strains, locus YNL153C, strain GIM3, hits give low values
# [7] = S. cerevisiae deletion strains, locus YNL322C, strain KRE1, hits give low values
# [8] = S. cerevisiae deletion strains, locus YPL055C, strain LGE1, hits give low values
# [9] = S. cerevisiae deletion strains, locus YPL241C, strain CIN2, hits give low values
# [10] = S. cerevisiae deletion strains, locus YBR229C, strain ROT2, hits give low values
# [11] = S. cerevisiae deletion strains, locus YDL101C, strain DUN1, hits give low values
# [12] = S. cerevisiae deletion strains, locus YDL134C, strain PPH21, hits give low values
# [13] = S. cerevisiae deletion strains, locus YEL061C, strain CIN8, hits give low values
# [14] = S. cerevisiae deletion strains, locus YHR030C, strain SLT2, hits give low values
# [15] = S. cerevisiae deletion strains, locus YHR087W, strain rtc3, hits give low values
# [16] = S. cerevisiae deletion strains, locus YJR043C, strain POL32, hits give low values
# [17] = S. cerevisiae deletion strains, locus YJR075W, strain HOC1, hits give low values
# [18] = S. cerevisiae deletion strains, locus YLR039C, strain RIC1, hits give low values
# [19] = S. cerevisiae deletion strains, locus YLR058C, strain SHM2 (second series), hits give low values
# [20] = S. cerevisiae deletion strains, locus YLR085C, strain ARP6, hits give low values
# [21] = S. cerevisiae deletion strains, locus YLR262C, strain YPT6, hits give low values
# [22] = S. cerevisiae deletion strains, locus YML094W, strain GIM5, hits give low values
# [23] = S. cerevisiae deletion strains, locus YMR219W, strain ESC1, hits give low values
# [24] = S. cerevisiae deletion strains, locus YMR263W, strain SAP30, hits give low values
# [25] = S. cerevisiae deletion strains, locus YNL298W, strain CLA4 (second series), hits give low values
# [26] = S. cerevisiae deletion strains, locus YNR030W, strain Alg12, hits give low values
# [27] = S. cerevisiae deletion strains, locus YPR135W, strain CTF4, hits give low values
smiles,measurement,setting,value
CCCC[N+]1(C)C2CC(OC(=O)[C@H](CO)c3ccccc3)CC1C1OC12 (stereo not given in full),normalized growth,[1],1
same,normalized growth,"S. cerevisiae deletion strains, locus YAL040C, strain CLN3, hits give low values",1.05
same,normalized growth,"S. cerevisiae deletion strains, locus YCL061C, strain MRC1 (second series), hits give low values",0.996
same,normalized growth,[2],1
same,normalized growth,"S. cerevisiae deletion strains, locus YDR363W, strain ESC2, hits give low values",0.999
same,normalized growth,"S. cerevisiae deletion strains, locus YER002W, strain NOP16, hits give low values",1.01
same,normalized growth,[3],0.989
same,normalized growth,[4],1.02
same,normalized growth,[5],0.976
same,normalized growth,[6],0.987
same,normalized growth,"S. cerevisiae deletion strains, locus YNL175C, strain NOP13, hits give low values",1.02
same,normalized growth,"S. cerevisiae deletion strains, locus YNL197C, strain WHI3, hits give low values",0.989
same,normalized growth,"S. cerevisiae deletion strains, locus YNL224C, strain SQS1, hits give low values",0.99
same,normalized growth,[7],0.998
same,normalized growth,"S. cerevisiae deletion strains, locus YOR083W, strain WHI5 (second series), hits give low values",0.99
same,normalized growth,[8],0.987
same,normalized growth,[9],1
Cc1cc(NC(=O)C(Cl)(Cl)Cl)n(-c2ccccc2)n1,normalized growth,[1],0.984
same,normalized growth,[10],0.987
same,normalized growth,[11],0.995
same,normalized growth,[12],0.936
same,normalized growth,[2],0.898
same,normalized growth,[13],0.994
same,normalized growth,[3],0.984
same,normalized growth,[14],0.888
same,normalized growth,[15],0.97
same,normalized growth,"S. cerevisiae deletion strains, locus YJL187C, strain SWE1, hits give low values",0.979
same,normalized growth,[16],0.987
same,normalized growth,[17],1
same,normalized growth,[18],0.678 (active)
same,normalized growth,[19],0.985
same,normalized growth,[20],0.948
same,normalized growth,[21],0.728 (active)
same,normalized growth,[22],1.02
same,normalized growth,[23],0.991
same,normalized growth,[24],0.982
same,normalized growth,[5],1.02
same,normalized growth,"S. cerevisiae deletion strains, locus YNL128W, strain TEP1, hits give low values",0.975
same,normalized growth,[6],1
same,normalized growth,[25],0.978
same,normalized growth,[7],0.97
same,normalized growth,[26],0.974
same,normalized growth,"S. cerevisiae deletion strains, locus YOL006C, strain TOP1, hits give low values",0.864
same,normalized growth,[8],1.04
same,normalized growth,[9],1
same,normalized growth,[27],0.838
same,normalized growth,"S. cerevisiae strains, strain wild type, hits give low values",0.96
O=C(Nc1c(Br)c(C2CC2)nn1-c1ccccc1)C(Cl)(Cl)Cl,normalized growth,"S. cerevisiae deletion strains, locus YAR019C, strain CDC15, hits give low values",0.92
same,normalized growth,"S. cerevisiae deletion strains, locus YBL105C, strain PKC1, hits give low values",0.913
same,normalized growth,"S. cerevisiae deletion strains, locus YBR135W, strain CKS1, hits give low values",0.914
same,normalized growth,"S. cerevisiae deletion strains, locus YBR136W, strain MEC1, hits give low values",0.923
same,normalized growth,"S. cerevisiae deletion strains, locus YBR160W, strain CDC28, hits give low values",0.92
same,normalized growth,"S. cerevisiae deletion strains, locus YDL017W, strain CDC7, hits give low values",0.929
same,normalized growth,"S. cerevisiae deletion strains, locus YDL028C, strain MPS1, hits give low values",0.93
same,normalized growth,[11],0.927
same,normalized growth,"S. cerevisiae deletion strains, locus YDL108W, strain KIN28, hits give low values",0.925
same,normalized growth,"S. cerevisiae deletion strains, locus YDL132W, strain cdc53, hits give low values",0.917
same,normalized growth,"S. cerevisiae deletion strains, locus YDL214C, strain PRR2, hits give low values",0.897
same,normalized growth,"S. cerevisiae deletion strains, locus YDR052C, strain DBF4, hits give low values",0.918
same,normalized growth,"S. cerevisiae deletion strains, locus YDR054C, strain cdc34, hits give low values",0.921
same,normalized growth,"S. cerevisiae deletion strains, locus YDR226W, strain ADK1, hits give low values",0.909
same,normalized growth,"S. cerevisiae deletion strains, locus YDR477W, strain SNF1, hits give low values",0.826
same,normalized growth,"S. cerevisiae deletion strains, locus YER123W, strain YCK3, hits give low values",0.769
same,normalized growth,"S. cerevisiae deletion strains, locus YER133W, strain GLC7, hits give low values",0.802
same,normalized growth,"S. cerevisiae deletion strains, locus YFL009W, strain cdc4, hits give low values",0.92
same,normalized growth,"S. cerevisiae deletion strains, locus YFL029C, strain CAK1, hits give low values",0.92
same,normalized growth,"S. cerevisiae deletion strains, locus YFR003C, strain YPI1, hits give low values",0.922
same,normalized growth,"S. cerevisiae deletion strains, locus YFR019W, strain FAB1, hits give low values",0.932
same,normalized growth,"S. cerevisiae deletion strains, locus YFR028C, strain CDC14, hits give low values",0.908
same,normalized growth,"S. cerevisiae deletion strains, locus YGR040W, strain KSS1, hits give low values",0.784
same,normalized growth,"S. cerevisiae deletion strains, locus YGR052W, strain FMP48, hits give low values",0.856
same,normalized growth,"S. cerevisiae deletion strains, locus YGR092W, strain DBF2, hits give low values",0.693
same,normalized growth,[14],0.896
same,normalized growth,"S. cerevisiae deletion strains, locus YHR079C, strain IRE1, hits give low values",0.919
same,normalized growth,"S. cerevisiae deletion strains, locus YHR082C, strain KSP1, hits give low values",0.919
same,normalized growth,"S. cerevisiae deletion strains, locus YHR205W, strain SCH9, hits give low values",0.821
same,normalized growth,"S. cerevisiae deletion strains, locus YIL147C, strain SLN1, hits give low values",0.932
same,normalized growth,"S. cerevisiae deletion strains, locus YJL095W, strain BCK1, hits give low values",0.824
same,normalized growth,"S. cerevisiae deletion strains, locus YJL128C, strain PBS2, hits give low values",0.908
same,normalized growth,"S. cerevisiae deletion strains, locus YJL157C, strain FAR1, hits give low values",0.904
same,normalized growth,"S. cerevisiae deletion strains, locus YJR016C, strain ILV3, hits give low values",0.929
same,normalized growth,"S. cerevisiae deletion strains, locus YJR066W, strain TOR1 (second series), hits give low values",0.832
same,normalized growth,"S. cerevisiae deletion strains, locus YJR066W, strain TOR1, hits give low values",0.86
same,normalized growth,"S. cerevisiae deletion strains, locus YKL048C, strain ELM1, hits give low values",0.802 (active)
same,normalized growth,"S. cerevisiae deletion strains, locus YKL067W, strain YNK1, hits give low values",0.897
same,normalized growth,"S. cerevisiae deletion strains, locus YKL101W, strain HSL1, hits give low values",0.882
same,normalized growth,"S. cerevisiae deletion strains, locus YKL193C, strain SDS22, hits give low values",0.921
same,normalized growth,"S. cerevisiae deletion strains, locus YKL203C, strain TOR2, hits give low values",0.879
same,normalized growth,"S. cerevisiae deletion strains, locus YLR113W, strain HOG1, hits give low values",0.858 (active)
same,normalized growth,"S. cerevisiae deletion strains, locus YLR133W, strain CKI1, hits give low values",0.871
same,normalized growth,"S. cerevisiae deletion strains, locus YLR403W, strain SFP1, hits give low values",0.714
same,normalized growth,"S. cerevisiae deletion strains, locus YML070W, strain DAK1, hits give low values",0.901
same,normalized growth,"S. cerevisiae deletion strains, locus YMR001C, strain CDC5, hits give low values",0.922
same,normalized growth,"S. cerevisiae deletion strains, locus YMR205C, strain PFK2 (second series), hits give low values",0.883
same,normalized growth,"S. cerevisiae deletion strains, locus YMR277W, strain FCP1, hits give low values",0.915
same,normalized growth,"S. cerevisiae deletion strains, locus YNL006W, strain LST8, hits give low values",0.921
same,normalized growth,"S. cerevisiae deletion strains, locus YNL020C, strain ARK1, hits give low values",0.878
same,normalized growth,"S. cerevisiae deletion strains, locus YNL161W, strain CBK1, hits give low values",0.925
same,normalized growth,"S. cerevisiae deletion strains, locus YNL183C, strain NPR1, hits give low values",0.864
same,normalized growth,"S. cerevisiae deletion strains, locus YNL207W, strain RIO2, hits give low values",0.928
same,normalized growth,"S. cerevisiae deletion strains, locus YNL222W, strain SSU72, hits give low values",0.928
same,normalized growth,"S. cerevisiae deletion strains, locus YNL307C, strain MCK1 (second series), hits give low values",0.812
same,normalized growth,"S. cerevisiae deletion strains, locus YOL078W, strain AVO1, hits give low values",0.912
same,normalized growth,"S. cerevisiae deletion strains, locus YOL136C, strain PFK27, hits give low values",0.895
same,normalized growth,"S. cerevisiae deletion strains, locus YOR061W, strain CKA2, hits give low values",0.872
same,normalized growth,"S. cerevisiae deletion strains, locus YOR119C, strain RIO1, hits give low values",0.822
same,normalized growth,"S. cerevisiae deletion strains, locus YOR231W, strain MKK1, hits give low values",0.898
same,normalized growth,"S. cerevisiae deletion strains, locus YOR329C, strain SCD5, hits give low values",0.925
same,normalized growth,"S. cerevisiae deletion strains, locus YPL031C, strain PHO85, hits give low values",0.814
same,normalized growth,"S. cerevisiae deletion strains, locus YPL153C, strain RAD53, hits give low values",0.82
same,normalized growth,"S. cerevisiae deletion strains, locus YPL204W, strain HRR25, hits give low values",0.735
same,normalized growth,"S. cerevisiae deletion strains, locus YPL209C, strain IPL1, hits give low values",0.922
same,normalized growth,"S. cerevisiae deletion strains, locus YPL256C, strain CLN2, hits give low values",0.961
same,normalized growth,"S. cerevisiae deletion strains, locus YPR025C, strain CCL1, hits give low values",0.923
same,normalized growth,"S. cerevisiae deletion strains, locus YPR106W, strain ISR1, hits give low values",0.935
same,normalized growth,"S. cerevisiae deletion strains, locus YPR111W, strain DBF20, hits give low values",0.925
same,normalized growth,"S. cerevisiae deletion strains, strain NNK1, hits give low values",0.944
same,normalized growth,"S. cerevisiae deletion strains, strain TSCII, hits give low values",0.92
CC(=O)Nc1cccc(-n2nnc(SCc3ccccc3)n2)c1,normalized growth,[1],1.02
same,normalized growth,[10],1.01
same,normalized growth,"S. cerevisiae deletion strains, locus YCL061C, strain MRC1, hits give low values",1.03
same,normalized growth,[11],0.995
same,normalized growth,[12],0.988
same,normalized growth,[2],1.03
same,normalized growth,[13],1
same,normalized growth,[3],1.02
same,normalized growth,[4],0.986
same,normalized growth,[14],1.06
same,normalized growth,[15],0.988
same,normalized growth,[16],1.02
same,normalized growth,[17],1.03
same,normalized growth,[18],0.976
same,normalized growth,[19],0.997
same,normalized growth,[20],0.949
same,normalized growth,[21],1.1
same,normalized growth,[22],0.982
same,normalized growth,[23],0.993
same,normalized growth,[24],1.01
same,normalized growth,[6],1.02
same,normalized growth,[25],1.01
same,normalized growth,[7],1.01
same,normalized growth,[26],1.01
same,normalized growth,[8],0.968
same,normalized growth,[9],0.958
same,normalized growth,[27],1.08

# Reference: PubChem BioAssay AID1159580 (chemical genetic matrix, 2015)
